Results: the antibiotic and cytotoxicity screens of Wong et al. (2023)
Hit rate of the full screen: of about 39,000 compounds, about 3,300 (8.5%) were called active. Many of the other results were omitted from the sample, so actives are more common in it than they were.

The molecules below were run on HepG2 (assay: cytotoxicity call (relative viability < 0.9)). Conditions: 10 µM.

SMILES	cytotoxicity call
O=C1CN(S(=O)(=O)Cc2ccccc2)C[C@H]2[C@H](c3ccc(C#Cc4ccc(F)cc4)cc3)[C@@H](CO)N12	inactive
Cc1csc2sc(/C=N/Cc3cccs3)c(C)c12	active
COc1ccc(NC(=O)Nc2ccc3c(c2)CC(=O)N([C@@H](C)CO)C[C@H](C)[C@H](CN(C)Cc2ccc(C(F)(F)F)cc2)O3)cc1	active
C[C@@H]1CN([C@H](C)CO)C(=O)c2cc(NS(=O)(=O)c3cccs3)ccc2O[C@@H]1CN(C)Cc1ccc(Oc2ccccc2)cc1	active
C[C@@H]1CCCCO[C@H](CN(C)Cc2ccc(Cl)c(Cl)c2)[C@H](C)CN([C@@H](C)CO)C(=O)c2cc(NC(=O)Nc3ccc(C(F)(F)F)cc3)ccc2O1	active
C[C@@H]1CCCCO[C@H](CN(C)C(=O)Nc2ccc(C(F)(F)F)cc2)[C@@H](C)CN([C@@H](C)CO)C(=O)c2cc(NC(=O)Nc3cccc4ccccc34)ccc2O1	inactive
CCCNC(=O)N(C)C[C@@H]1Oc2ncc(-c3ccc(C(=O)N(C)C)cc3)cc2C(=O)N([C@H](C)CO)C[C@H]1C	inactive
COc1ccccc1-c1cccc(-c2nc(C(=O)Nc3nccs3)cc3c2[C@H](CCO)N(C(=O)CC2CC2)C3)c1	inactive
OC[C@H]1CN(Cc2ccccc2)CCO1	inactive
C[C@@H]1CN([C@H](C)CO)S(=O)(=O)c2ccc(-c3ccncc3)cc2O[C@H]1CN(C)S(=O)(=O)c1ccccc1F	inactive
C[C@H]1CN([C@@H](C)CO)C(=O)Cc2cc(NC(=O)Cn3cnnn3)ccc2O[C@H]1CN(C)S(=O)(=O)c1cccs1	inactive
C[C@@H]1CCCCO[C@@H](CN(C)Cc2ccc3c(c2)OCO3)[C@@H](C)CN([C@H](C)CO)C(=O)c2cc(NC(=O)Nc3ccc4c(c3)OCO4)ccc2O1	inactive
Cc1cc(C(=O)Nc2cccc3c2O[C@@H](CN(C)Cc2ccccc2)[C@@H](C)CN([C@H](C)CO)C3=O)n(C)n1	inactive
O=C(N[C@@H](c1ccc2c(c1)OCO2)c1ccccn1)C1CCN(CCOc2ccc(Cl)cc2Cl)CC1	inactive
C[C@H](CO)N1C[C@H](C)[C@H](CN(C)C)Oc2cc(C#CCN(C)C)ccc2S1(=O)=O	inactive
COc1ccc(S(=O)(=O)Nc2ccc3c(c2)CC(=O)N([C@@H](C)CO)C[C@@H](C)[C@@H](CN(C)Cc2ccc(-c4ccccc4)cc2)O3)cc1	inactive
COc1ccc(NC(=O)N(C)C[C@H]2OCCCC[C@@H](C)Oc3ccc(NC(=O)Cc4ccccc4)cc3C(=O)N([C@H](C)CO)C[C@@H]2C)cc1	inactive
O=C1O[C@@H](c2ccccc2)[C@@H](c2ccccc2)N2[C@@H](c3ccc(OCCO)cc3)[C@]3(C(=O)Nc4ccc(C#CC5(O)CCCCCC5)cc43)[C@@H](C(=O)NC[C@H](O)c3ccccc3)[C@H]12	inactive
CCC(=O)N1Cc2cc(C(=O)Nc3nccs3)nc(-c3cccc(-c4ccccc4OC)c3)c2[C@H]1CCO	inactive
C[C@H]1CN([C@@H](C)CO)C(=O)Cc2cc(NC(=O)Nc3ccc(C(F)(F)F)cc3)ccc2O[C@H]1CN(C)C(=O)Nc1ccc(F)cc1	active
COCC(=O)Nc1ccc2c(c1)[C@@H]1C[C@H](CC(=O)N3CCOCC3)O[C@H](CO)[C@@H]1O2	inactive
C[C@@H]1CN([C@H](C)CO)C(=O)c2cc(NC(=O)Nc3ccc(F)cc3)ccc2O[C@@H](C)CCCCO[C@@H]1CN(C)Cc1ccc(C(=O)O)cc1	inactive
C[C@@H]1CCCCO[C@@H](CN(C)C(=O)NC2CCCCC2)[C@H](C)CN([C@@H](C)CO)C(=O)c2cc(NC(=O)Nc3cccc4ccccc34)ccc2O1	inactive

SMILES	cytotoxicity call
C=CCN(CC=C)S(=O)(=O)c1nnc[nH]1	inactive
C[C@H](CO)N1C[C@H](C)[C@H](CN(C)S(C)(=O)=O)Oc2ccc(NS(=O)(=O)c3ccc(Cl)cc3)cc2C1=O	inactive
O=C(C[C@@H]1CC[C@@H]2[C@H](COC[C@@H](O)CN2S(=O)(=O)c2ccccc2)O1)NCCN1CCCC1	inactive
CO[C@@H]1CN(C)C(=O)c2ccc(NC(=O)CC(F)(F)F)cc2OC[C@@H](C)N(C(=O)C2CCOCC2)C[C@@H]1C	inactive
C[C@@H]1CN([C@@H](C)CO)S(=O)(=O)c2ccc(C#Cc3ccccc3)cc2O[C@@H]1CN(C)C(=O)c1ccccn1	inactive
COc1ccc(S(=O)(=O)Nc2ccc3c(c2)C(=O)N([C@H](C)CO)C[C@H](C)[C@H](CN(C)C(=O)Nc2cccc4ccccc24)OCCCC[C@@H](C)O3)cc1	inactive
C[C@@H]1CN([C@H](C)CO)C(=O)c2cc(NC(=O)Cc3ccccc3)ccc2O[C@@H](C)CCCCO[C@@H]1CN(C)C(=O)NC1CCCCC1	inactive
COc1ccc2c3c([nH]c2c1)[C@H](CO)N(C[C@]13CCN(CC1)Cc1cc(ccc1F)F)C(=O)Nc1ccc(cc1)F	inactive
CCCN(C)C[C@H]1OCCCC[C@H](C)Oc2ccc(NS(=O)(=O)c3ccc(Cl)cc3)cc2C(=O)N([C@@H](C)CO)C[C@H]1C	inactive
COc1ccc(NC(=O)N(C)C[C@@H]2Oc3ncc(C#C[C@@H](C)O)cc3C(=O)N([C@@H](C)CO)C[C@@H]2C)cc1	inactive
C[C@H]1CN([C@@H](C)CO)C(=O)c2cc(NC(=O)Nc3ccc(C(F)(F)F)cc3)ccc2O[C@H]1CN(C)Cc1ccc(Oc2ccccc2)cc1	active
C[C@@H]1CN([C@@H](C)CO)C(=O)CCCn2nncc2CO[C@H]1CN(C)S(=O)(=O)c1ccc(Cl)cc1	inactive
CCS(=O)(=O)Nc1ccc2c(c1)C(=O)N(C)[C@@H]1CC[C@H](CC(=O)N3CCN(C)CC3)O[C@@H]1CO2	inactive
Cc1ccc(S(=O)(=O)N(C)C[C@@H]2OCCCC[C@H](C)Oc3ccc(NS(=O)(=O)c4ccc(F)cc4)cc3C(=O)N([C@H](C)CO)C[C@@H]2C)cc1	active
CCCSc1ccc2nc(NC(=O)OC)[nH]c2c1	active
C[C@H](CO)N1C[C@H](C)[C@H](CN(C)C(=O)CN(C)C)Oc2cc(C#CCN(C)C)ccc2S1(=O)=O	inactive
CC(=O)OCC(=O)C1(O)CCC2C3CCC4=CC(=O)CCC4(C)C3C(O)CC21C (centres undefined)	inactive
C[C@@H]1CCCCO[C@@H](CN(C)Cc2ccc(C(=O)Nc3ccccc3N)cc2)[C@@H](C)CN([C@H](C)CO)C(=O)c2cc(NC(=O)c3ccccc3)ccc2O1	active
C[C@H](CO)N1C[C@H](C)[C@@H](CN(C)CC2CCCCC2)Oc2ccc(NC(=O)Cc3cn(C)c4ccccc34)cc2C1=O	inactive
CCN(CC)CCCCNc1ncc2cc(-c3c(Cl)cccc3Cl)c(NC(=O)NC(C)(C)C)nc2n1	active
COc1ccc(NC(=O)N(C)C[C@H]2OCCCC[C@H](C)Oc3ccc(NS(=O)(=O)c4ccccc4)cc3C(=O)N([C@@H](C)CO)C[C@@H]2C)cc1	inactive
C[C@H]1CCCCO[C@H](CN(C)Cc2ccc(C(F)(F)F)cc2)[C@@H](C)CN([C@@H](C)CO)C(=O)c2cc(NC(=O)c3ccncc3)ccc2O1	inactive
CC(C)NC(=O)Nc1ccc2c(c1)CC(=O)N([C@@H](C)CO)C[C@H](C)[C@@H](CN(C)S(=O)(=O)c1ccccc1)O2	inactive
